We go through 3 molecules from ChEMBL document CHEMBL3988442, “University of Dundee, Small-Polar-MMV Screening Library” (2021).

Molecules are shown by their SMILES. For part of these data: Entries with a potency or affinity are not part of this list.

Test [1] deals with T1, Methionyl-tRNA synthetase, putative (Leishmania donovani (strain BPK282A1)) (UniProt E9BF75).
T1 sequence (whole entry): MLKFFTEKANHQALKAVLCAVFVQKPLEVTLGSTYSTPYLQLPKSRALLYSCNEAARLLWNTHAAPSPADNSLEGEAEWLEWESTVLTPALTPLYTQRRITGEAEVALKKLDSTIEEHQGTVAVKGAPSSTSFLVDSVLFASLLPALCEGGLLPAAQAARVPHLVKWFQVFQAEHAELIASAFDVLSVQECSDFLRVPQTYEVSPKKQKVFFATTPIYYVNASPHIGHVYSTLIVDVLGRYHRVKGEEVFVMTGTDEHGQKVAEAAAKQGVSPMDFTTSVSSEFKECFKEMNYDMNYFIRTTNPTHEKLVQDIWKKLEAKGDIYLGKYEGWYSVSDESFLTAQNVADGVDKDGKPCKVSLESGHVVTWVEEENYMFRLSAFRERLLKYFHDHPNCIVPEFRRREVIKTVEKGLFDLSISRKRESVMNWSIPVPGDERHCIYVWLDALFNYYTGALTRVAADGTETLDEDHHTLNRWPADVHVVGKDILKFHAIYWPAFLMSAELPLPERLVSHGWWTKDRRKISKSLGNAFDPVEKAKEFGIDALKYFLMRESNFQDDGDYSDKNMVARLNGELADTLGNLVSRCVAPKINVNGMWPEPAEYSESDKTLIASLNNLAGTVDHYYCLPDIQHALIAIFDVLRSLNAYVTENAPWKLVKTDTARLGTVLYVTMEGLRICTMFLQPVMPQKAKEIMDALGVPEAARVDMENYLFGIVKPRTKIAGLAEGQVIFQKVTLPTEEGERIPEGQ
Description: Leishmania donovani Methionine tRNA synthetase (LdMetRS):v7. Dose response assay. Format: functional. More on the design: conc 80 nM, time 150 minutes.

The target in test [2] is Protein translocase subunit SecA (Escherichia coli (strain K12)) (UniProt P10408). In words: Assay to Identify E. coli SecA ATPase Inhibitors. Format: functional. More on the design: scale not given: direction of the effect not stated beside the values. Conditions: 30 µM.
Test [3] concerns the target T2, Ubiquitin-activating enzyme e1, putative (Leishmania donovani (strain BPK282A1)) (UniProt E9BSI1).
T2 sequence (whole entry): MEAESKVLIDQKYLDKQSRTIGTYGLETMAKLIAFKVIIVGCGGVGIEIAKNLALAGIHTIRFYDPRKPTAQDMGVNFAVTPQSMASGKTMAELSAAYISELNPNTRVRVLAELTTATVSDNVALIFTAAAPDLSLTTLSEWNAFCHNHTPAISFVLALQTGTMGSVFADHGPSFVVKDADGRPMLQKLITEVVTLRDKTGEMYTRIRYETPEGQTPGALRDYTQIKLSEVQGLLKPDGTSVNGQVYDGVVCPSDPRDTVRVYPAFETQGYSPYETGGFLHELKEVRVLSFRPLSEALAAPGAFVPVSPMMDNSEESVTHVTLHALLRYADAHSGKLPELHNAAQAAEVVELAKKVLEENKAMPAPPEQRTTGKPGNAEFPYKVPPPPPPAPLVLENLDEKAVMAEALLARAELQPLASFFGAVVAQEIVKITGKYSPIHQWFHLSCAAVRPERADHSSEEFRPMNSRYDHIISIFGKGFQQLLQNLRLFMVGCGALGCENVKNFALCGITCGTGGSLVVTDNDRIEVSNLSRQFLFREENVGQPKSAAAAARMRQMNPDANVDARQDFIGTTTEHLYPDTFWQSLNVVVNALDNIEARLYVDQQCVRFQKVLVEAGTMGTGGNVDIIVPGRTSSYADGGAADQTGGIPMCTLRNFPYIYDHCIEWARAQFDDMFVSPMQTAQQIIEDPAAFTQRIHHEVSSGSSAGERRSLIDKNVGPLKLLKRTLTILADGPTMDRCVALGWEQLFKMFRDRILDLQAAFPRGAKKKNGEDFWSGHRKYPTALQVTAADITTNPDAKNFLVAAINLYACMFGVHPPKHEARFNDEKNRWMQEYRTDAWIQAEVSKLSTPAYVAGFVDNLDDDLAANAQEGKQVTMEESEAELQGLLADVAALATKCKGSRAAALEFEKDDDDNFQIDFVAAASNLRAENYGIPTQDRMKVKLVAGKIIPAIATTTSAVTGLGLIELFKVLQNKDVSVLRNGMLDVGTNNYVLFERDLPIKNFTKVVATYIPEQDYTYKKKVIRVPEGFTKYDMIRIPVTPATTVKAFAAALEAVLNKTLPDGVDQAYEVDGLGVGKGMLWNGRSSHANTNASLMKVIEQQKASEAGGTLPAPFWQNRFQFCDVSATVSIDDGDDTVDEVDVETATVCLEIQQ
Description: Leishmania donovani Ubiquitin Activating Enzyme (LdE1). More on the design: scale not given: direction of the effect not stated beside the values. The following applies: 30 µM. Format: functional.

In test [4] the target is Sialic acid-binding Ig-like lectin 9 (Homo sapiens) (UniProt Q9Y336). Description: Hs-Siglec9 ALPHAscreen SOP 20170721. More on the design: scale not given: direction of the effect not stated beside the values. The following applies: 10 µM. In general terms: In Alpha technology, singlet oxygen from a donor bead excites a nearby acceptor bead.
Test [5] has as its system Trypanosoma cruzi. Description: Trypanosoma cruzi phosphomannomutase and mannose-1-phosphate guanylyltransferase assay. Format: functional. More on the design: scale not given: direction of the effect not stated beside the values. The following applies: 10 µM.
Test [6] has as its target T3, Arginase-2, mitochondrial (Homo sapiens) (UniProt P78540).
T3 sequence (whole entry): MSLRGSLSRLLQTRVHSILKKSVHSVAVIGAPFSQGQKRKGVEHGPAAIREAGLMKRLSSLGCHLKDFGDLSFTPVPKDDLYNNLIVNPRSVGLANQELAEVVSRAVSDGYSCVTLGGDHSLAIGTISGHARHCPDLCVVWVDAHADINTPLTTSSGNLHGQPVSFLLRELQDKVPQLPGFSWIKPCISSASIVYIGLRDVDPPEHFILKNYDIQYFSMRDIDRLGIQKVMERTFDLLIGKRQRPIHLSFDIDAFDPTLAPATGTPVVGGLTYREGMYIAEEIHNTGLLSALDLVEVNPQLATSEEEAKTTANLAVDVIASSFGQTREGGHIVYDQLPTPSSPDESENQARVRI
In words: in vitro enzyme assay to detect the production of urea directly proportional to the activity of Arginase II. Format: functional. More on the design: scale not given: in the data most compounds retested in dose-response had high values. Conditions: 33.3 µM.

Test [7] has as its target T4, Proteasome subunit beta (Trypanosoma cruzi) (UniProt O96673).
T4 sequence (whole entry): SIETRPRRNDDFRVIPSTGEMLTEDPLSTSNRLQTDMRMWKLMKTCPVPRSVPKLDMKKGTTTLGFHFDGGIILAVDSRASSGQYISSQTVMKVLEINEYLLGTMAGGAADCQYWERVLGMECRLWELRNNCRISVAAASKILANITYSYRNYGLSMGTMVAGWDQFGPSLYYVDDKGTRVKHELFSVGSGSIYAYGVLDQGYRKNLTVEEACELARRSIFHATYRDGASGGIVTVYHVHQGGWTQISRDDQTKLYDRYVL
In words: Trypanosoma cruzi proteasome chymotrypsin-like activity (TcProtChymo) assay. More on the design: scale not given: in the data most compounds retested in dose-response had high values. Conditions: 9.37 µM. Type of test: functional.

For test [8], the species on record is Homo sapiens. In words: To identify inhibition of the IFN signalling (Jak-Stat) pathway via expression of an eGFP reporter gene under the control of an IFN-stimulated response element (ISRE) containing MxA promoter. Format: functional. More on the design: scale not given: direction of the effect not stated beside the values. The following applies: 30 µM.
Test [9] addresses T5, Tyrosyl-tRNA synthetase, putative (Trypanosoma cruzi (strain CL Brener)) (UniProt Q4DSP6).
T5 sequence (whole entry): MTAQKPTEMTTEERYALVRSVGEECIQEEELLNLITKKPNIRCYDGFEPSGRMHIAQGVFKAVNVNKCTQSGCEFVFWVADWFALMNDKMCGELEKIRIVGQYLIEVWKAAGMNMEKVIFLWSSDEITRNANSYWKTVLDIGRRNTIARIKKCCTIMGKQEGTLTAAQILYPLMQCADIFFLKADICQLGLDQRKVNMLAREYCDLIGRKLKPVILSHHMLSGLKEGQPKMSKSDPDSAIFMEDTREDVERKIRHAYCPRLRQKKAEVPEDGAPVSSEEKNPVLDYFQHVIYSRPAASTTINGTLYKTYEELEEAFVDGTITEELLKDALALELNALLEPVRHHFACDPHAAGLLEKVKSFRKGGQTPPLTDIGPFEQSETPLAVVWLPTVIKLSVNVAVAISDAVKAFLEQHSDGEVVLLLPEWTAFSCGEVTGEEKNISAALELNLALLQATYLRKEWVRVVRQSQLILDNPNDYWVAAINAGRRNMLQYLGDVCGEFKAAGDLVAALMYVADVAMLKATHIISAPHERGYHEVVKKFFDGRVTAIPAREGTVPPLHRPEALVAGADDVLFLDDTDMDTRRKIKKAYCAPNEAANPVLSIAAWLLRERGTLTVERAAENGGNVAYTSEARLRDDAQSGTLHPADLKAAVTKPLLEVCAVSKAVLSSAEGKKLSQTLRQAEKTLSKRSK
In words: Trypanosoma cruzi tyrosyl tRNA synthetase (TcYRS) _High Tyrosine SOP. Format: functional. More on the design: scale not given: in the data most compounds retested in dose-response had high values. The following applies: 30 µM.

The target in test [10] is T5, Tyrosyl-tRNA synthetase, putative (Trypanosoma cruzi (strain CL Brener)). Description: Trypanosoma cruzi tyrosyl tRNA synthetase (TcYRS) SOP. Format: functional. More on the design: scale not given: direction of the effect not stated beside the values. Conditions: 30 µM.
The target in test [11] is Chromo domain-containing protein 1 (Saccharomyces cerevisiae (strain ATCC 204508 / S288c) (Baker's yeast)) (UniProt P32657). Description: ScCHD-1 Enzyme Inhibition Assay. Conditions: 30 µM. More on the design: scale not given: in the data most compounds retested in dose-response had high values. Format: functional.
Chain of Chromo domain-containing protein 1 (Saccharomyces cerevisiae (strain ATCC 204508 / S288c) (Baker's yeast)) (P32657 whole entry, the tested form may be a part): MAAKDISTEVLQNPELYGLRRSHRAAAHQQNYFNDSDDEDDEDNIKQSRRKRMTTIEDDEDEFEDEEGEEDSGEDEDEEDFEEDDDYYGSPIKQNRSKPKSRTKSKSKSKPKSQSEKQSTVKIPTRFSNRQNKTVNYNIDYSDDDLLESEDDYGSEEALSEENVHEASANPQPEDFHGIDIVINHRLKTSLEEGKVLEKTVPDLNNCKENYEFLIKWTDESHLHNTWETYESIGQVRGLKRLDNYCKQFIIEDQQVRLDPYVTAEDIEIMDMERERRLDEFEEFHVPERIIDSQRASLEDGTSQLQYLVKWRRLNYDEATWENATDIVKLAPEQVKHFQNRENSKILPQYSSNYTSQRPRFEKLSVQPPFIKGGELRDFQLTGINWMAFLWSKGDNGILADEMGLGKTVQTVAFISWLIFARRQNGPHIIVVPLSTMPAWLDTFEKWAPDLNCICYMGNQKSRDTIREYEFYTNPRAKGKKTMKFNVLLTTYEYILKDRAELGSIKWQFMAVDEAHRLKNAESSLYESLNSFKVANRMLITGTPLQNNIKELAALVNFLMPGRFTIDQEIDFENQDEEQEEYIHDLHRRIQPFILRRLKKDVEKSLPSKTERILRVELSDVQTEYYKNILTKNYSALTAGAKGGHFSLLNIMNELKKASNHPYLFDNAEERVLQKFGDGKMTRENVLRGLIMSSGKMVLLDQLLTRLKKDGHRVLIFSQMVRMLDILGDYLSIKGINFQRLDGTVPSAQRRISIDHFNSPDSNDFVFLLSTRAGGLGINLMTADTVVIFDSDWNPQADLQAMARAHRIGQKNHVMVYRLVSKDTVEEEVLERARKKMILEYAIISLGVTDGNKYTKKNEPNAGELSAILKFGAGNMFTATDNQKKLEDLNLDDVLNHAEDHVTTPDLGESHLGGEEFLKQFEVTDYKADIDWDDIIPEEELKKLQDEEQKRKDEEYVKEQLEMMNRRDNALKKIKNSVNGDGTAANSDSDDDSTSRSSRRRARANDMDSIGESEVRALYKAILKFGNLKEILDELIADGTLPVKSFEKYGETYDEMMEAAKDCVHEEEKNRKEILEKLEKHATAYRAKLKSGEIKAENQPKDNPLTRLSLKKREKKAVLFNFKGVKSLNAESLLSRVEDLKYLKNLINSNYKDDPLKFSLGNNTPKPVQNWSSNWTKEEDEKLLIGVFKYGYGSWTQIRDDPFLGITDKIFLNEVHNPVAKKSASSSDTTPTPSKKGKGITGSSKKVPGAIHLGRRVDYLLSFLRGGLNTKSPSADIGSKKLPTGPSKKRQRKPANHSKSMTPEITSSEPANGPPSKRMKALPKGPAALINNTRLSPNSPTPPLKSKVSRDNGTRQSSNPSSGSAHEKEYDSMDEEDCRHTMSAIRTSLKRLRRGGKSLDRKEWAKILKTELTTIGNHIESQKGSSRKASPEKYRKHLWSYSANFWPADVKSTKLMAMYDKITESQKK

Chain of Sialic acid-binding Ig-like lectin 9 (Homo sapiens) (Q9Y336 whole entry): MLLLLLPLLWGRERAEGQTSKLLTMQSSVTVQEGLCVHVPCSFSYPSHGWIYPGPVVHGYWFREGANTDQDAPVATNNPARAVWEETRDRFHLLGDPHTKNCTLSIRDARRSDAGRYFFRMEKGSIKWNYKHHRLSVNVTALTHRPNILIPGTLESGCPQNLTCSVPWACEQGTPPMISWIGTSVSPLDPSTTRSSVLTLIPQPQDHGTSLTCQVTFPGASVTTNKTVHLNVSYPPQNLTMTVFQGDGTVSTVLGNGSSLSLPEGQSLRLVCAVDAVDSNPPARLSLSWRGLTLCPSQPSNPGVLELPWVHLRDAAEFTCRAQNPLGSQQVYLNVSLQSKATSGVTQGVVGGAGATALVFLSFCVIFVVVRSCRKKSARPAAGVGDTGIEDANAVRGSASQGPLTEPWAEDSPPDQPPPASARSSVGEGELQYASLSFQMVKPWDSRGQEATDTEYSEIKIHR
Chain of Protein translocase subunit SecA (Escherichia coli (strain K12)) (P10408 whole entry): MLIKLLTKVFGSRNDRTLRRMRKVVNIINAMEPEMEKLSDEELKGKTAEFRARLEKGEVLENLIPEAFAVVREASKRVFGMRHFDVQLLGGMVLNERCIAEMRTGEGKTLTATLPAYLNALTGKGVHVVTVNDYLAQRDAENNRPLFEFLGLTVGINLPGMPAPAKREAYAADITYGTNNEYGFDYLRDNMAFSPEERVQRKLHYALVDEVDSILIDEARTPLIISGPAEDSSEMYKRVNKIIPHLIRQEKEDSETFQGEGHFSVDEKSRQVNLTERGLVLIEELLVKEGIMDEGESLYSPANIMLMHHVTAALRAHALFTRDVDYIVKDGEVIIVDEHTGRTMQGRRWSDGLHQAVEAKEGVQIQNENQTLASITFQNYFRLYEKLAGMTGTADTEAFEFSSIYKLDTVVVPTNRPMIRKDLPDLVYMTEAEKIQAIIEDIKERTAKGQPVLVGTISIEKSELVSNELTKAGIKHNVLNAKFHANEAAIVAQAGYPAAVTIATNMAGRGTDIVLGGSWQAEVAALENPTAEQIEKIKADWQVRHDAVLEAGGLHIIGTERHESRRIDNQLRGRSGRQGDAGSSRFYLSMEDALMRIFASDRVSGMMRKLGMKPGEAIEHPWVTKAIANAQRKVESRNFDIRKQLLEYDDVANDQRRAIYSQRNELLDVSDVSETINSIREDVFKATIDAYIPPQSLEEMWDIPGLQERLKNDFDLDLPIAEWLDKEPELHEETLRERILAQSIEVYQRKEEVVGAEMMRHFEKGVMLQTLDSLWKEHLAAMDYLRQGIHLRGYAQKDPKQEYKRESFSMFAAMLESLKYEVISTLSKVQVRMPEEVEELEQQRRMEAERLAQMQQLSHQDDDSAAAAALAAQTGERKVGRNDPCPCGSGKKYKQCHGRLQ

On to `CC(=O)N1CCN(c2ccc3ccc(C(=O)NC4CCCC4)cn23)CC1`, for which the PXC50 in test [1] (BOTTOM 0.0163, HILLSLOPE 3.098457383, MAX_EFFECT 65.01650165, TOP 63.35125002) worked out at 4.68; in [1] (BOTTOM 1.065846223, HILLSLOPE 1.103958369, MAX_EFFECT 61.67400881, TOP 100.0) it was 4.54; in test [1] (BOTTOM 3.194533203, HILLSLOPE 3.014598033, MAX_EFFECT 67.98418972, TOP 64.53848237), 4.96; in test [1] (BOTTOM 4.030962781, HILLSLOPE 1.885788534, MAX_EFFECT 71.11111111, TOP 74.41524471), 4.79; in test [1] (BOTTOM 4.940042643, HILLSLOPE 1.835166553, MAX_EFFECT 81.72043011, TOP 100.0), 4.36; in [1] (BOTTOM 5.527382632, HILLSLOPE 1.355052942, MAX_EFFECT 67.14876033, TOP 100.0), 4.56. Moreover, the PXC50 in test [1] (BOTTOM 8.593441039, HILLSLOPE 3.55536171, MAX_EFFECT 67.39130435, TOP 63.3453536) is 4.8. Besides, the Percent Effect in test [2] is -2.65%; in test [3], 14.3%; in test [4], 3.54%; in [5], -0.563%; in [6] it was 1.37%; in test [7], 12.4%. In addition, the Percent Effect is 8.76% in test [8], 31.9% in test [9], 15% in test [10] and -4.27% in test [11].
For the molecule `O=C(O)CN1CCC(F)(F)C2(CCN(c3ccccc3)C2)C1` (configuration not stated), the PXC50 in [1] (BOTTOM 0.682019073, HILLSLOPE 1.183129542, MAX_EFFECT 69.01408451, TOP 100.0) amounted to 4.25; in [1] (BOTTOM 1.497780238, HILLSLOPE 1.024260355, MAX_EFFECT 65.37037037, TOP 100.0), 4.23; in test [1] (BOTTOM -1.515302198, HILLSLOPE 0.859784414, MAX_EFFECT 63.76811594, TOP 100.0) it was 4.28; in test [1] (BOTTOM -4.436470638, HILLSLOPE 1.966892025, MAX_EFFECT 57.61821366, TOP 100.0), 4.1; in test [1] (BOTTOM -10.23367543, HILLSLOPE 2.537985382, MAX_EFFECT 60.54421769, TOP 60.60381795) it was 4.54.
Take `CC(C)Cc1ncc(CNc2cnccc2CO)s1`: the PXC50 in test [1] (MAX_EFFECT 2.711323764), in [1] (MAX_EFFECT 4.081632653), in [1] (MAX_EFFECT 4.798464491), in [1] (MAX_EFFECT 7.246376812) and in test [1] (MAX_EFFECT 9.632224168) was under 4 throughout.
